We go through 13 compounds from PubChem BioAssay (NCATS).

Records with an inconclusive call do not appear. Calls of active or inactive are those of the source. Unless noted, calls come from the whole dose curve; as a rule, active = well fitted curve in the direction sought with a large enough effect; inconclusive = small, poorly fitted or top-dose-only effect, or another doubt; inactive = no such curve, though single readings can be large; an effect the other way counts as inactive or inconclusive.

A short description of assay [1]: P-glycoprotein substrates identified in KB-8-5-11 adenocarcinoma cell line, qHTS therapeutic library screen (AID 1346987). Note: nearly all actives have a fitted effect of over 65% in size. Note: potency is the fitted concentration of half-maximal effect. In short, it runs like this:
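In this qHTS, P-gp-rich KB-8-5-11 cells received library compounds across a concentration range. Viability was quantified by luminescence after 72 h at 37 degree C.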

Assay [2] is described as follows: Natriuretic polypeptide receptor (hNpr1) antagonism - Pilot counterscreen GloSensor control cell line (AID 1347045; calls by dose curve; note: series mostly up to about 38 µM). An outline of the steps:
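HEK293 cGMP-sensor cells; 2% GloSensor reagent 2 h RT; LOPAC compounds in 1:5 titrations 30-50 min; 50 uM SNP 20 min; luminescence pre-read and post-read.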

Assay [3] deals with Atrial natriuretic peptide receptor 2 (Homo sapiens) (UniProt P20594). Briefly: Natriuretic polypeptide receptor (hNpr2) antagonism - Pilot subtype selectivity assay (AID 1347050; calls by dose curve). In short, it runs like this:
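Antagonist mode: compounds (LOPAC1280, seven 1:5 dilutions) added 30 min before 1 nM hNppC stimulation of hNpr2-HEK293 cGMP-sensor cells; luminescence read before and 20 min after agonist at ambient temperature.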

Assay [4] deals with T1, Tyrosine-protein phosphatase non-receptor type substrate 1 (Homo sapiens) + Leukocyte surface antigen CD47 (Homo sapiens) (UniProt P78324+Q08722). Briefly: CD47-SIRPalpha protein protein interaction - LANCE assay qHTS validation (AID 1347057; active = well fitted curve in the direction sought with a large enough effect in the signal ratio, with a control signal flat, not every such curve was filed as active; the % refers to the signal ratio; note: series mostly up to about 38 µM). An outline of the steps: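 Inhibition of soluble CD47/SIRPalpha ectodomain association by titrated compounds, measured as 665/615 nm time-resolved FRET ratio after sequential 30 min room-temperature incubations.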
In general terms: Time-resolved FRET reads energy transfer from a long-lived donor to a nearby acceptor.

Assay [5] concerns the target T1, Tyrosine-protein phosphatase non-receptor type substrate 1 (Homo sapiens) + Leukocyte surface antigen CD47 (Homo sapiens). Briefly: CD47-SIRPalpha protein protein interaction - HTRF assay qHTS validation (AID 1347058; active = well fitted curve in the direction sought with a large enough effect in the signal ratio, not every such curve was filed as active; the % refers to the signal ratio; note: series mostly up to about 38 µM). In short, it runs like this: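 Soluble extracellular domains (6His-CD47, Avi-tag-biotinylated SIRPalpha) in PBS pH 7.4 with 0.05% IGEPAL CA-630. Compounds were preincubated 30 min at RT with CD47 and anti-His-Eu, then SIRPalpha and SAV-XL665 were added. TR-FRET 665/615 ratio.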

Assay [6] shares this target. Briefly: CD47-SIRPalpha protein protein interaction - Alpha assay qHTS validation (AID 1347059).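 Note: bead proximity luminescence from CD47 binding SIRPalpha after compound preincubation with SIRPalpha.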 In short, it runs like this:
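AlphaScreen signal between CD47-His (12.5 nM) and biotin-SIRPalpha (25 nM) soluble extracellular domains, bead-captured via Ni-NTA and streptavidin. Compounds, in 7-point titrations, met SIRPalpha 30 min before CD47; PBS pH 7.4 with 0.05% IGEPAL.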
Background: qHTS replaces the single test concentration by a dilution series.

Assay [7] concerns the target Parathyroid hormone/parathyroid hormone-related peptide receptor (Homo sapiens) (UniProt Q03431). Briefly: qHTS for PTHR1 Agonists: Optimization Screen against the NCGC LOPAC library (AID 1347079).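 Note: GloSensor cAMP luminescence in HEK-293 GP2 cells expressing human PTHR1 with IBMX.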 An outline of the steps: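 Signal increase flags agonism. GP2 cells, derived from HEK-293, express human PTHR1 and a GloSensor cAMP construct.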
A short description of assay [8]: qHTS for Inhibitors of the Functional Ribonucleoprotein Complex (vRNP) of Lassa (LASV) Arenavirus: LASV Primary Screen - GLuc reporter signal (AID 1347082; calls by dose curve; tested in HEK293 reporter line; note: series mostly up to about 57 µM; nearly all actives have a fitted effect of over 60% in size).
Assay [9] can be described thus: qHTS for Inhibitors of the Functional Ribonucleoprotein Complex (vRNP) of Lassa (LASV) Arenavirus: Viability assay - alamar blue signal for LASV Primary Screen (AID 1347083; calls by dose curve; tested in HEK293 reporter line; note: nearly all actives have a fitted effect of over 80% in size; note: potency is the fitted concentration of half-maximal effect).
The nature of assay [10]: qHTS for Inhibitors of the Functional Ribonucleoprotein Complex (vRNP) of Lymphocytic Choriomeningitis Arenaviruses (LCMV): Viability assay - alamar blue signal for LCMV Primary Screen (AID 1347085; calls by dose curve; tested in HEK293 reporter line; note: nearly all actives have a fitted effect of over 80% in size; note: potency is the fitted concentration of half-maximal effect).
The target in assay [11] is Nucleoprotein (Lymphocytic choriomeningitis virus (strain Armstrong)) (UniProt P09992). The experiment in a line: qHTS for Inhibitors of the Functional Ribonucleoprotein Complex (vRNP) of Lymphocytic Choriomeningitis Arenaviruses (LCMV): LCMV Primary Screen - GLuc reporter signal (AID 1347086; calls by dose curve; note: nearly all actives have a fitted effect of over 70% in size; note: potency is the fitted concentration of half-maximal effect).
Assay [12] in a line: qHTS of pediatric cancer cell lines to identify multiple opportunities for drug repurposing: Primary screen for TC32 cells (AID 1347089). Note: nearly all actives have a fitted effect of over 60% in size. An outline of the steps:
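Luminescent ATP read-out (CellTiter-Glo) of metabolically active TC32 cells after 48 h exposure. Concentration-response curves came from 11-point (MIPE, 0.78 nM–46 µM) or 8-point (NPC, 0.59 nM–46 µM) primary titrations; follow-up used 11 points.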

Assay [13] can be described thus: Identifying Small Molecule Inhibitors of Pancreatic Cancer Stem Cells (Panc1, Adherent) (AID 1259362). Note: potency is the fitted concentration of half-maximal effect. The following applies: Potency: viability. In short, it runs like this: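 Adherent (2D) versus sphere (3D) formats; spheres generated 14 d in SCM beforehand. Compound transferred by pin tool after 4 h, 48 h incubation, CellTiter-Glo endpoint.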
A short description of assay [14]: P-glycoprotein substrates identified in KB-3-1 adenocarcinoma cell line, qHTS therapeutic library screen (AID 1346986). Note: nearly all actives have a fitted effect of over 60% in size.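 Note: potency is the fitted concentration of half-maximal effect; potency is for cytotoxicity meaning loss of cell viability.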 In short, it runs like this:
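Dose-response cytotoxicity, KB-3-1 vs P-gp-high KB-8-5-11, no colchicine in assay medium. Read: CellTiter-Glo at 72 h.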

Assay [15] in a line: qHTS of pediatric cancer cell lines to identify multiple opportunities for drug repurposing: Primary screen for DAOY cells (AID 1347090). Note: series mostly up to about 46 µM; nearly all actives have a fitted effect of over 55% in size. An outline of the steps:
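Cell viability, CellTiter-Glo luminescence; 500-1,000 cells/well, 8- or 11-point titration, 48 h compound exposure at 37 degrees C, 5% CO2. Controls: DMSO neutral, bortezomib 2.3 µM final as positive.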

A short description of assay [16]: Identifying Small Molecule Inhibitors of Pancreatic Cancer Stem Cells (SN12C, Spheroid) (AID 1259360). Note: potency is the fitted concentration of half-maximal effect. Conditions: Potency: SN12C spheroid viability. An outline of the steps: (§1)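 Spheroids grown 14 days in stem cell media on hydrogel-coated nonadherent plates; 2D lines seeded directly. Compounds added after 4 h attachment, 48 h at 37C, 5% CO2; CellTiter-Glo luminescence normalized to DMSO (no inhibition) and no-cell wells (full inhibition).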

The nature of assay [17]: Identifying Small Molecule Inhibitors of Pancreatic Cancer Stem Cells (A278, Adherent) (AID 1259361). Note: nearly all actives have a fitted effect of over 35% in size. An outline of the steps:
(§2)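 Cytotoxicity read by CellTiter-Glo luminescence after 48 h compound exposure at 37C; percent activity scaled between DMSO-treated cells and cell-free wells. Spheroid formats used cells pre-formed 14 days in stem cell media on hydrogel.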

Assay [18] is described as follows: NS1 protein of Zika virus - qHTS assay to identify small molecule inhibitors in human HEK 293 cells (AID 1347053). Note: series mostly up to about 46 µM; nearly all actives have a fitted effect of over 55% in size. In short, it runs like this: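 Read-out is a two-antibody TR-FRET for ZIKV NS1, normalized between uninfected cells and infected cells. Compound added 1 h before MR766 infection at MOI 0.5; human HEK 293 cells incubated 24 h, 37 C.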
Assay [19] in a line: Identifying Small Molecule Inhibitors of Pancreatic Cancer Stem Cells (SN12C, Adherent) (AID 1259358).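 Note: cell survival measured after 48 h of compound exposure.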 In short, it runs like this:
as §2

Assay [20] is described as follows: Identifying Small Molecule Inhibitors of Pancreatic Cancer Stem Cells (Panc1, Spheroid) (AID 1259359).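 Note: compound exposure lasted 48 h before reading.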 An outline of the steps: as §1

Sequence of Atrial natriuretic peptide receptor 2 (Homo sapiens) (P20594 whole entry, looked up): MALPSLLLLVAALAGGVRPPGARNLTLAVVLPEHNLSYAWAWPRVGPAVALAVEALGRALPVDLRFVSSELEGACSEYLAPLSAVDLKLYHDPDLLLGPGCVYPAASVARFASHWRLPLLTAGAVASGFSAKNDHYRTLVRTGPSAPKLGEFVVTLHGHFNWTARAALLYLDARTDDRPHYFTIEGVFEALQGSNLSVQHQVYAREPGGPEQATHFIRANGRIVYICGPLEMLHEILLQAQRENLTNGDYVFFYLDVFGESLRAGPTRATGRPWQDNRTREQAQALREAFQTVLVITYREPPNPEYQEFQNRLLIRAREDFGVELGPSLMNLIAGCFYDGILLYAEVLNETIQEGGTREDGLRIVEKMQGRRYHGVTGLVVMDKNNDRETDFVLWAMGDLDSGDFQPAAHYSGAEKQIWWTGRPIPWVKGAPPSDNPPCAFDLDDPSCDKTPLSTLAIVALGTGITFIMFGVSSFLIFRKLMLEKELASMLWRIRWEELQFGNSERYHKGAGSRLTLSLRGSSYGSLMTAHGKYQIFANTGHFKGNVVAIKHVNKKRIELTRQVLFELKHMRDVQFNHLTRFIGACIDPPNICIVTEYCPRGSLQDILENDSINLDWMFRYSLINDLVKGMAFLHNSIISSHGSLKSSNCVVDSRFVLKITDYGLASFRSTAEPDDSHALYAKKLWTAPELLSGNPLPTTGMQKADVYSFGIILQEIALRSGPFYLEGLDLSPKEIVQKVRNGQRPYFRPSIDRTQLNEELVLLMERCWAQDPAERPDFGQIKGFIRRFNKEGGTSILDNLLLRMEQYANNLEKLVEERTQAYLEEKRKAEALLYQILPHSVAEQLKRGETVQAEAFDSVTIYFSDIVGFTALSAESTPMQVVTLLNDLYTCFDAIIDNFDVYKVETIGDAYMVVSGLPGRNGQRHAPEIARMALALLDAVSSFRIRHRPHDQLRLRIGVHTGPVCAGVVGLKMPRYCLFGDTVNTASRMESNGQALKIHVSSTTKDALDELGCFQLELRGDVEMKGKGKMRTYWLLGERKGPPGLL
Sequence of Parathyroid hormone/parathyroid hormone-related peptide receptor (Homo sapiens) (Q03431 whole entry, looked up): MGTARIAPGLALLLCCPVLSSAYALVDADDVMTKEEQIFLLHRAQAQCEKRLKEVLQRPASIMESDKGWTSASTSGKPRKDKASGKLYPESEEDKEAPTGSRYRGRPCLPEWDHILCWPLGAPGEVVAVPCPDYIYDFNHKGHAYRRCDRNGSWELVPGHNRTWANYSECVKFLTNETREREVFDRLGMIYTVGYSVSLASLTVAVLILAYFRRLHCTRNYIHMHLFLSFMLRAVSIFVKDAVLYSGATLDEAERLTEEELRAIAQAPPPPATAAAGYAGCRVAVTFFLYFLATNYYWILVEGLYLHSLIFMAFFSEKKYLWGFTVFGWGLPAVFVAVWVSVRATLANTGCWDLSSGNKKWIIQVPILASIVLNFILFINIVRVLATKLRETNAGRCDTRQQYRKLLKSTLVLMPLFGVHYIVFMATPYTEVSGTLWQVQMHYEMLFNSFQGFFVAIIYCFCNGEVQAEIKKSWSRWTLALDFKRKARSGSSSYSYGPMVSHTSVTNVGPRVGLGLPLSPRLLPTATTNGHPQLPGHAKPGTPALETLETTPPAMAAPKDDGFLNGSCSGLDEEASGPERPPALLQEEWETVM
T1 sequence (P78324 whole entry, looked up, the tested form may be a part): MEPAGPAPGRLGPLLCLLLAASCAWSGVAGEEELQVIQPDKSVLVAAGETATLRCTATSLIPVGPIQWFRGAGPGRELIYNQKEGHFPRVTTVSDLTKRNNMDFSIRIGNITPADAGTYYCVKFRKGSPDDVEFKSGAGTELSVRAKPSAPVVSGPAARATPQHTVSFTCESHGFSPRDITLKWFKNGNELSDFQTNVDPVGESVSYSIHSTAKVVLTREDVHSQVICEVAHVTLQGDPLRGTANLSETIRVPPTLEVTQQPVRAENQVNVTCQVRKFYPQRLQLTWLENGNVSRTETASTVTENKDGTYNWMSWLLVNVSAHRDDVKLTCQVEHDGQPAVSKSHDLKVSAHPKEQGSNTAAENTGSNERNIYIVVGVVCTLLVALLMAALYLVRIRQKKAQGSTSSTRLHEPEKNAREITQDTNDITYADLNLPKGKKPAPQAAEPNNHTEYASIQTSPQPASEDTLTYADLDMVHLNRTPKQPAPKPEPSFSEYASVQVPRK
T1 sequence (Q08722 whole entry, looked up, the tested form may be a part): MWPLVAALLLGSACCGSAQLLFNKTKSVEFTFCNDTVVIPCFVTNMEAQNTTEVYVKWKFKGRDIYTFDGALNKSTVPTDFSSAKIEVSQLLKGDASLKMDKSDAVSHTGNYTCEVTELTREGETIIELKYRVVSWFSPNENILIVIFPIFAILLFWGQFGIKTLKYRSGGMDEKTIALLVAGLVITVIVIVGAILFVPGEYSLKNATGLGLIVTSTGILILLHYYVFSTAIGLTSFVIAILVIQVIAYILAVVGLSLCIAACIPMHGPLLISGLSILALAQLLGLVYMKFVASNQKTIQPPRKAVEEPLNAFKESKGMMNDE
Sequence of Nucleoprotein (Lymphocytic choriomeningitis virus (strain Armstrong)) (P09992 whole entry, looked up): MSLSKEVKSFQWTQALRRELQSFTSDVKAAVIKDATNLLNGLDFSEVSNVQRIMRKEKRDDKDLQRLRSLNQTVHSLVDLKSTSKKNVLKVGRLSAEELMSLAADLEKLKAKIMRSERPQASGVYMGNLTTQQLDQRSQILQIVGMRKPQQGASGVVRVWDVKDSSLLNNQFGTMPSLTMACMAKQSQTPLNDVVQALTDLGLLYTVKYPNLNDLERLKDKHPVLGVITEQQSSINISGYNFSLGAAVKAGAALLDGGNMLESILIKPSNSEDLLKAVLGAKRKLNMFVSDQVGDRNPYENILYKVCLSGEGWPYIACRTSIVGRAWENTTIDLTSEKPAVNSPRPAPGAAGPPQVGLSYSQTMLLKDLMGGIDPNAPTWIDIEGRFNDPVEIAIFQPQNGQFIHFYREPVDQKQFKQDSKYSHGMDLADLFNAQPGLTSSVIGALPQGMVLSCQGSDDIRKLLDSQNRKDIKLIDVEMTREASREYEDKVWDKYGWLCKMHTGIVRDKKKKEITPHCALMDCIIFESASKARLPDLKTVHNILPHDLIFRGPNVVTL

For `CC(=O)[C@H]1CC[C@H]2[C@@H]3CC[C@H]4C[C@](C)(O)CC[C@]4(C)[C@H]3CC[C@]12C`, the Potency entry in assay [1], in [2], in assay [3], in [8], in [9] and in assay [10] was “inactive” in each case. The Potency result in assay [11] and in assay [12] was “inactive” throughout. The result in assay [4], in [5], in assay [6] and in assay [7] was inactive.

On to `Cc1cccc(C)c1NC(=O)CN1CCCC1=O`, for which the Potency result in assay [1], in assay [2], in assay [3], in assay [8], in assay [9] and in assay [10] was “inactive” each time. Besides, the Potency entry in assay [11] and in [12] was “inactive” throughout. The outcome in [4], in assay [5], in assay [6] and in assay [7] was inactive.

Take `Cc1sc2c(c1C)C(c1ccc(Cl)cc1)=N[C@@H](CC(=O)OC(C)(C)C)c1nnc(C)n1-2`: the Potency in assay [13] is 4.18 µM (active); in assay [1], 0.469 µM (active); in [9] it was 2.43 µM (active); in assay [10], 1.09 µM (active); in [11], 0.385 µM (active).

In the case of `COc1ccc2c(c1OC)CN1CCc3cc4c(cc3C1C2)OCO4` (configuration not stated), the Potency in [14] was 9.2 µM (active). Also, the Potency entry in assay [1], in assay [8], in assay [9], in [10], in assay [11] and in assay [12] was “inactive” each time. Besides, in assay [15], the Potency entry is “inactive”.

Turning to `CNCC(O)c1ccc(O)cc1` (configuration not stated), the Potency entry in assay [14], in [1], in assay [2], in assay [3], in assay [8] and in [9] was “inactive” in each case. For the same compound, the Potency result in [10], in assay [11] and in assay [12] was “inactive” each time. Besides, the result in [4], in assay [5], in assay [6] and in assay [7] was inactive.

In the case of `CNC(=O)N1N=C(c2ccc(N)cc2)c2cc3c(cc2CC1C)OCO3` (configuration not stated), the Potency entry in [16] and in assay [18] was “inactive” each time. Also, the IC50 (viability decrease) in assay [17] was 7.43 µM (active).

In the case of `Cc1cc(SCc2sc(-c3ccc(C(F)(F)F)c(F)c3)nc2C)ccc1OCC(=O)O`, the Potency result in assay [19], in assay [14], in assay [1], in assay [18], in [8] and in [9] was “inactive” each time. Further, the Potency entry in assay [10], in [11] and in assay [12] was “inactive” each time. The compound was called inactive in [20]. Moreover, the IC50 (viability decrease) entry in assay [17] was “inactive”.

Regarding `CN(C)CCN(C)CCc1ccc(Cl)c(Cl)c1`, the Potency in [16] was 18.7 µM (active); in [10], 21.7 µM (active). In [17], the IC50 (viability decrease) entry was “inactive”. The Potency result in assay [1], in [12] and in [15] was “inactive” throughout.

Consider `O=C(O)P(=O)(O)O`, for which the Potency entry in [14], in assay [1], in [8], in assay [9], in [10] and in assay [11] was “inactive” throughout.

In the case of `CCC1(C2=NCCN2)Cc2ccccc2O1` (configuration not stated), the Potency result in [1], in assay [2], in assay [3], in assay [8], in assay [9] and in [10] was “inactive” each time. For the same compound, the Potency result in assay [11] and in assay [12] was “inactive” each time. In addition, the result in [4], in assay [5], in assay [6] and in assay [7] was inactive.

As to `Nc1ccncc1`, the Potency result in assay [1], in [2], in assay [3], in [8], in [9] and in [10] was “inactive” in each case. Besides, the Potency result in assay [11], in [12] and in assay [15] was “inactive” in each case. For the same compound, the outcome in [4], in assay [5], in assay [6] and in [7] was inactive.

For `CCCCC/C=C\C/C=C\C/C=C\C/C=C\CCCC(=O)NC1CC1`, the Potency entry in assay [19] and in [16] was “inactive” each time.

`c1ccc(C2CC2)c(OCC2=NCCN2)c1`: the Potency result in [1], in [2], in assay [3], in [18], in [8] and in [9] was “inactive” each time. Also, the Potency result in assay [10], in assay [11], in assay [12] and in assay [15] was “inactive” throughout. Besides, the result in [4], in [5], in assay [6] and in assay [7] was inactive.
